About 79,000 compounds went through this panel and 15% of them were active in at least one assay; those are over-represented in the sample as a whole. Unmarked numbers belong to inactive results. Activity calls are given as the source filed them. Rule as the data show it: active = growth inhibition above about 70%; inactive = the rest.
Experiments:
[1] = NCI Yeast Anticancer Drug Screen. Data for the rad50 strain (AID 155);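 also: 0% = growth of vehicle-only cultures of the same strain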; details: S. cerevisiae rad50 strain growth inhibition, active compounds read high
How it was run: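 Cells are treated with compound, grown, and their growth is then scored against vehicle-only cultures of the same repair-deficient yeast strain.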

[2] = NCI Yeast Anticancer Drug Screen. Data for the mec2-1 strain (AID 157); details: S. cerevisiae mec2-1 strain, active compounds read high
How it was run: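 Compounds were applied to mec2-1 yeast cells. Their growth was then compared with that of vehicle-treated cultures to give growth inhibition.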

[3] = NCI Yeast Anticancer Drug Screen. Data for the sgs1 mgt1 strain (AID 161);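 also: 0% = growth of cultures given vehicle only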; details: S. cerevisiae sgs1 mgt1 strain, active compounds read high
How it was run: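 Compounds are added to genetically altered yeast, and growth is compared with cultures given vehicle alone to give percent inhibition.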

[4] = NCI Yeast Anticancer Drug Screen. Data for the cln2 rad14 strain (AID 165);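 also: 0% = growth equal to vehicle treated cultures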; details: S. cerevisiae cln2 rad14 strain, active compounds read high
How it was run: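 Strain: cln2 rad14 yeast, altered in cell cycle control and DNA damage repair. Read-out: growth inhibition vs vehicle.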

[5] = NCI Yeast Anticancer Drug Screen. Data for the bub3 strain (AID 167); details: S. cerevisiae bub3 mutant strain, active compounds read high
How it was run: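 Part of a panel of yeast mutants defective in DNA damage repair or cell cycle regulation. Each strain is grown with compound, and inhibition is calculated relative to solvent-treated cultures.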

[6] = NCI Yeast Anticancer Drug Screen. Data for the mlh1 rad18 strain (AID 175); details: S. cerevisiae mlh1 rad18 strain growth inhibition, active compounds read high
How it was run: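 A repair-deficient yeast strain is exposed to test compound, and growth is scored relative to vehicle-treated controls.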

[7] = at 5.0 µM (retest, dose inferred, filed as 0.5)
[8] = at 50.0 µM (retest, dose inferred, filed as 5.0)

Row | SMILES | growth inhibition [1, 7] | growth inhibition [1, 8] | growth inhibition ([1]; at 50.0 µM) | growth inhibition [2, 7] | growth inhibition [2, 8] | growth inhibition ([2]; at 50.0 µM) | growth inhibition [3, 7] | growth inhibition [3, 8] | growth inhibition ([3]; at 50.0 µM) | growth inhibition [4, 7] | growth inhibition [4, 8] | growth inhibition ([4]; at 50.0 µM) | growth inhibition [5, 7] | growth inhibition [5, 8] | growth inhibition ([5]; at 50.0 µM) | growth inhibition [6, 7] | growth inhibition [6, 8] | growth inhibition ([6]; at 50.0 µM)
1 | C[n+]1cccc2c1-c1ccccc1C2=O | 6% | 22% | -2.25% | -1% | 22% | 1.6% | 3% | 8% | 8.15% | -3% | 1% | 39.5% | -2% | 9% | 11.1% | 2% | 28% | 16.1%
2 | COc1ccc(OC)c(/C=C/NC=O)c1 | -10% | 10% | -11.4% | -11% | -7% | 13.2% | -12% | -2% | -6.4% | -15% | 5% | 49.2% | -1% | -2% | -4.35% | 5% | -24% | -0.95%
3 | O=C(O)c1c2c(c(O)c3c1CN(C1CCCCC1)CO3)OCN(C1CCCCC1)C2 | 8% | 35% | 50.4% | 3% | 8% | 53.1% | 4% | 25% | 72.1% (active) | -17% | 5% | 73.7% (active) | 2% | 11% | 32.1% | 0% | 25% | 83.8% (active)
4 | O=C1/C(=C\c2ccccc2)CN(C(=O)CCN2CCCCC2)C/C1=C/c1ccccc1 | 16% | 71% (active) | 89.8% (active) | 22% | 57% | 92.8% (active) | 98% (active) | 99% (active) | 90.3% (active) | 83% (active) | 99% (active) | 90.3% (active) | 99% (active) | 99% (active) | 90.8% (active) | 28% | 74% (active) | 88.8% (active)
5 | C=C(CN1CCCC1)C(=O)c1ccc(OC)cc1 | -6% | 22% | 3.25% | 7% | 65% | 73% (active) | -8% | 55% | 44.4% | 31% | 81% (active) | -20.4% | -6% | 54% | -12% | 4% | 71% (active) | 46.6%
6 | NCCCC(=O)NC(Cc1cnc[nH]1)C(=O)O (stereo not given) | 0% | -5% | -1.3% | -6% | -4% | 29.4% | 1% | -11% | 11.8% | 1% | -2% | 32.5% | -4% | -1% | 2.75% | -11% | -37% | -6.45%
7 | OCCc1c2ccccc2cc2ccccc12 | -135% | -50% | 41.5% | -44% | -41% | 10.6% | -61% | -36% | 11.7% | -52% | -48% | 11.8% | -60% | -43% | 3.35% | -127% | -74% | 59.8%
8 | CCCN1CCN(c2ccc([N+](=O)[O-])c3no[n+]([O-])c23)CC1 | 97% (active) | 99% (active) | 89% (active) | 97% (active) | 99% (active) | 93.3% (active) | 92% (active) | 99% (active) | 89.5% (active) | 52% | 99% (active) | 80.3% (active) | 58% | 98% (active) | 90.2% (active) | 97% (active) | 99% (active) | 88.6% (active)
9 | COc1nc2nc(Cl)cc(C)c2c2ccccc12 (tested in a mixture with another compound) | 33% | 94% (active) | 98.1% (active) | 11% | 91% (active) | 65.2% | 8% | 76% (active) | 52.1% | 3% | 86% (active) | 71.8% (active) | 5% | 94% (active) | 78.5% (active) | 17% | 93% (active) | 54.2%
10 | Cc1cc(Br)c2ccccc2c1N | 1% | 69% | 88.3% (active) | 2% | 39% | 54.2% | 0% | 74% (active) | 94.2% (active) | -1% | 42% | 84.8% (active) | 1% | 22% | 75% (active) | -3% | 44% | 90.2% (active)
